The target of experiment [1] is Tyrosine-protein kinase Fyn (Homo sapiens) (UniProt P06241). As to conditions: at 1 µM.
The target in experiment [2] is Tyrosine-protein kinase HCK (Homo sapiens) (UniProt P08631). As to conditions: at 0.1 µM.
The target is the same in experiment [3]. As to conditions: at 1 µM.
Experiment [4] has as its target Insulin-like growth factor 1 receptor (Homo sapiens) (UniProt P08069). The settings on record: at 0.1 µM.
Experiment [5] shares this target. As to conditions: at 1 µM.
Experiment [6] concerns the target Insulin receptor (Homo sapiens) (UniProt P06213). The settings on record: at 0.1 µM.
Experiment [7] shares this target. As to conditions: at 1 µM.
Experiment [8] concerns the target Insulin receptor-related protein (Homo sapiens) (UniProt P14616). The settings on record: at 0.1 µM.
The target is the same in experiment [9]. The settings on record: at 1 µM.
The target in experiment [10] is T1, Tyrosine-protein kinase ITK/TSK (Homo sapiens) (UniProt Q08881).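 Also: mean percent inhibition of ITK from the GSK PKIS screen.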
T1 sequence (whole entry): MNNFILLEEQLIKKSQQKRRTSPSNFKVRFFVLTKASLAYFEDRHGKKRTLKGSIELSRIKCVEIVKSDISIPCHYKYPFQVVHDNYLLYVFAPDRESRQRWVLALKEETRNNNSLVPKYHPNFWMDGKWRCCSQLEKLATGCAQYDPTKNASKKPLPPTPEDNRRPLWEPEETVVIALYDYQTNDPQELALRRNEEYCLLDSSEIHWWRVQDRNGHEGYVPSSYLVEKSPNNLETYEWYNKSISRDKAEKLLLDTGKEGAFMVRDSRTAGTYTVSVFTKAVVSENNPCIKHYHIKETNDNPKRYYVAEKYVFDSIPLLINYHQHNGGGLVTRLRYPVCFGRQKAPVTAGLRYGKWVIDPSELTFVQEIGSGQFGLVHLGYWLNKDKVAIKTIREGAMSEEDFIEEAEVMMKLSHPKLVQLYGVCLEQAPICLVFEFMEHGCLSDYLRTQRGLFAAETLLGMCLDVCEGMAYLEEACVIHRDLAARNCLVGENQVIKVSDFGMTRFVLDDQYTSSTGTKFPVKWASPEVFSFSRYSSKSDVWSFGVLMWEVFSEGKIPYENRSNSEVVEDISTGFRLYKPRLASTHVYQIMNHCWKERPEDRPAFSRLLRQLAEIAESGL
The settings on record: at 0.1 µM.

Sequence of Tyrosine-protein kinase HCK (Homo sapiens) (P08631 2-526 limits assumed): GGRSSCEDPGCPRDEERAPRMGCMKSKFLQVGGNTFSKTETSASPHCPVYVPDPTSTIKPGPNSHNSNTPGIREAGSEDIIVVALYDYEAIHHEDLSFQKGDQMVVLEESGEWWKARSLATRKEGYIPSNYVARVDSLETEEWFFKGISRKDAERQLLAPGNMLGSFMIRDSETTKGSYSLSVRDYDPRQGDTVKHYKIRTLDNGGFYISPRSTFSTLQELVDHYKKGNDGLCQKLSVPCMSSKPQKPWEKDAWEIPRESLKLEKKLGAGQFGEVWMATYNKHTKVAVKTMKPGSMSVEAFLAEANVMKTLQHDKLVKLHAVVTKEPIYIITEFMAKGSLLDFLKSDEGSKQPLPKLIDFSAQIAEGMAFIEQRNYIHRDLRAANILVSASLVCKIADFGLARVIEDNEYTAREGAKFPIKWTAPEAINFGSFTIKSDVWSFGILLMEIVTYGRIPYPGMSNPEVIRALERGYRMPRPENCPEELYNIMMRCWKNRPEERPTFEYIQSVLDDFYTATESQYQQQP
Sequence of Tyrosine-protein kinase Fyn (Homo sapiens) (P06241 2-537 limits assumed): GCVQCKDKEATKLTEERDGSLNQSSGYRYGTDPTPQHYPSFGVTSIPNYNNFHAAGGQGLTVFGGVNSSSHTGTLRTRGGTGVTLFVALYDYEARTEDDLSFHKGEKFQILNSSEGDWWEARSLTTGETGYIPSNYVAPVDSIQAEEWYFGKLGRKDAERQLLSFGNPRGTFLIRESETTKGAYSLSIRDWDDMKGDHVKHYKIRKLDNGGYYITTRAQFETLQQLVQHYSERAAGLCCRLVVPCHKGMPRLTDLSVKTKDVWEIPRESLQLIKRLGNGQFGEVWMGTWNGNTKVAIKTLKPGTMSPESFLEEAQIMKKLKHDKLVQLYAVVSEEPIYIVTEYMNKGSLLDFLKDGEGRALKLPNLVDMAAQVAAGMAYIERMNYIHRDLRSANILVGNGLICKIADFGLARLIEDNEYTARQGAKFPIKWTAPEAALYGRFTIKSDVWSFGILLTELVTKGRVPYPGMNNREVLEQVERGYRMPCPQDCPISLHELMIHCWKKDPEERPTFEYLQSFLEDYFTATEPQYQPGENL
Sequence of Insulin receptor-related protein (Homo sapiens) (P14616 27-742 limits assumed): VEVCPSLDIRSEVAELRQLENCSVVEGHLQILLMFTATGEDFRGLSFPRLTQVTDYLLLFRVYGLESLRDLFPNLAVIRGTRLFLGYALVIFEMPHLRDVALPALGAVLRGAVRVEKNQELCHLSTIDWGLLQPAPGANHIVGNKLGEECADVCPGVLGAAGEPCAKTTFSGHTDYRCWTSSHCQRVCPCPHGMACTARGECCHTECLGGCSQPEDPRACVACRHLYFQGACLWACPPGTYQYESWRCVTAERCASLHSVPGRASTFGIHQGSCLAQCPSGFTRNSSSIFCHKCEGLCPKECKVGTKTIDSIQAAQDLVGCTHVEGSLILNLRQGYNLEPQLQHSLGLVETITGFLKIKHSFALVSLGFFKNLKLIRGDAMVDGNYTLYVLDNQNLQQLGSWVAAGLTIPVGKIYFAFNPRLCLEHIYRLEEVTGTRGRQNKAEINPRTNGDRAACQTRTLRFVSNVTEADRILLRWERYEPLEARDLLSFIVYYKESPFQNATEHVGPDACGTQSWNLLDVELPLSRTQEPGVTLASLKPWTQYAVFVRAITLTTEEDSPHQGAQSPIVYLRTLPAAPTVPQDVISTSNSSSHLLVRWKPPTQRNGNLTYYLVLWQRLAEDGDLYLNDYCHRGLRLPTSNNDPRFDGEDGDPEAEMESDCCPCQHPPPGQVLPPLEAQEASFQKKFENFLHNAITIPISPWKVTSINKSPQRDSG
Sequence of Insulin receptor-related protein (Homo sapiens) (P14616 747-1297 limits assumed): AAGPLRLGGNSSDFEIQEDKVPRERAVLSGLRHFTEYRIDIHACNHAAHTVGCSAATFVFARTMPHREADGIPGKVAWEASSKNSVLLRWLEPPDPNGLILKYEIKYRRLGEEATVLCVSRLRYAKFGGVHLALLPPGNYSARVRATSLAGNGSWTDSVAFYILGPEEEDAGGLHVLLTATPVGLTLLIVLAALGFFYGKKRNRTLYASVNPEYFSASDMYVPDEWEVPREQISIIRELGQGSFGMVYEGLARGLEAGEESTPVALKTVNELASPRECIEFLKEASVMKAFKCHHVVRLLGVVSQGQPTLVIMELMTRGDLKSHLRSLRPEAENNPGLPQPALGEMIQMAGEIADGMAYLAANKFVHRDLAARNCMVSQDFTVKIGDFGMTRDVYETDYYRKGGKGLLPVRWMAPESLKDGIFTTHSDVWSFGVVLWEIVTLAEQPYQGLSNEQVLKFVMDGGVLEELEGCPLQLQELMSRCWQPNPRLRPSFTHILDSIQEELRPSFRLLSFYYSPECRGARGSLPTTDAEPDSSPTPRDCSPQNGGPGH
Sequence of Insulin receptor (Homo sapiens) (P06213 28-758 limits assumed): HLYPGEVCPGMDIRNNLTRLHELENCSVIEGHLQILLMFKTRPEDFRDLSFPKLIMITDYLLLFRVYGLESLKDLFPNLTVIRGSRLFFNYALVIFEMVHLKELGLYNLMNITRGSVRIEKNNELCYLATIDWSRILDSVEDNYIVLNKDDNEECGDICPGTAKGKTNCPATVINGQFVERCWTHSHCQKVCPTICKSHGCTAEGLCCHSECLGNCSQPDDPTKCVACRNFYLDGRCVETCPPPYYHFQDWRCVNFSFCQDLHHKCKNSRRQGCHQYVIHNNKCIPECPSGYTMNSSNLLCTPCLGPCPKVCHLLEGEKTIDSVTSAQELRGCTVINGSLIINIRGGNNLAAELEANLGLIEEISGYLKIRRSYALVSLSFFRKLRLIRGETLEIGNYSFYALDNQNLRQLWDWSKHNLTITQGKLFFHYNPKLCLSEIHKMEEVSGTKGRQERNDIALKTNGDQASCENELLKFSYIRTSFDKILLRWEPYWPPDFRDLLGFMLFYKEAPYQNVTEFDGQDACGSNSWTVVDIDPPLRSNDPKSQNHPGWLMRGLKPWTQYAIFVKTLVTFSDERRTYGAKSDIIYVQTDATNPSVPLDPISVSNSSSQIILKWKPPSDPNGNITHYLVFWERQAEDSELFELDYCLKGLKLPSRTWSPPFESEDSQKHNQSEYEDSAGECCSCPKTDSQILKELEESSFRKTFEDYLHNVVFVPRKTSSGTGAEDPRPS
Sequence of Insulin receptor (Homo sapiens) (P06213 763-1382 limits assumed): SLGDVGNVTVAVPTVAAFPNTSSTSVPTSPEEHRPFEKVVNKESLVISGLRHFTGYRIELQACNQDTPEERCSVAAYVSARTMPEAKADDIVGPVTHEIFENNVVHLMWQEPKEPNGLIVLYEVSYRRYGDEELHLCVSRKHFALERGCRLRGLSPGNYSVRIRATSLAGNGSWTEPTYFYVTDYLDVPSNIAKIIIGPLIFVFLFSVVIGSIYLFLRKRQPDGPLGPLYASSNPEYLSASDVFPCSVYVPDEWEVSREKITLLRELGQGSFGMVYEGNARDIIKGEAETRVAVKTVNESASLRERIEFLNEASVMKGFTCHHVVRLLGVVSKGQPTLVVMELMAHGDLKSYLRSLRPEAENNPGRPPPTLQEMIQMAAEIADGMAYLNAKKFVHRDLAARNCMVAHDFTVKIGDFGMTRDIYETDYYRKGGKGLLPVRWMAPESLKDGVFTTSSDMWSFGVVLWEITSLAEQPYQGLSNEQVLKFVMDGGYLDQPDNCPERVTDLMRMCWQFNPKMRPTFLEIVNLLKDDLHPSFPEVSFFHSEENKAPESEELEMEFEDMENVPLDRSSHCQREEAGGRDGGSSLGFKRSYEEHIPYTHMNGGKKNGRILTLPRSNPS
Sequence of Insulin-like growth factor 1 receptor (Homo sapiens) (P08069 31-736 limits assumed): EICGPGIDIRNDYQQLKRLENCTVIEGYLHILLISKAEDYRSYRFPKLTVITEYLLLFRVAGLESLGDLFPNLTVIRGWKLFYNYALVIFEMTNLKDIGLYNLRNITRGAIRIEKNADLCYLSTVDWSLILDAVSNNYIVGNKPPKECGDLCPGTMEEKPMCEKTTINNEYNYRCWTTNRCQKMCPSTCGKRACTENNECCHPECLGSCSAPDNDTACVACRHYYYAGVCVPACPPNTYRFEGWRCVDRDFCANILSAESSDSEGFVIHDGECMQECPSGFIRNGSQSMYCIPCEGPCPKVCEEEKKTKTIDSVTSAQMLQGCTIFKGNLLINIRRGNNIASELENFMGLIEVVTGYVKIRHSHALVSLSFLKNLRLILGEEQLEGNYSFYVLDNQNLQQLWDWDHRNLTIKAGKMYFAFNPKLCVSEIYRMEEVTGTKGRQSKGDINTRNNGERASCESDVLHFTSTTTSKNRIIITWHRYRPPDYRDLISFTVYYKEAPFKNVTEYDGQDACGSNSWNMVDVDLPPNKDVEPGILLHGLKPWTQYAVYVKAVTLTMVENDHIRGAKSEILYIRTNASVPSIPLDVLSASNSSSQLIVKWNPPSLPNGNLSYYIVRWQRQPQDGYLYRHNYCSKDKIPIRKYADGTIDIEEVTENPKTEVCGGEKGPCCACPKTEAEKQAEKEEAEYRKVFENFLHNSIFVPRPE
Sequence of Insulin-like growth factor 1 receptor (Homo sapiens) (P08069 741-1367 limits assumed): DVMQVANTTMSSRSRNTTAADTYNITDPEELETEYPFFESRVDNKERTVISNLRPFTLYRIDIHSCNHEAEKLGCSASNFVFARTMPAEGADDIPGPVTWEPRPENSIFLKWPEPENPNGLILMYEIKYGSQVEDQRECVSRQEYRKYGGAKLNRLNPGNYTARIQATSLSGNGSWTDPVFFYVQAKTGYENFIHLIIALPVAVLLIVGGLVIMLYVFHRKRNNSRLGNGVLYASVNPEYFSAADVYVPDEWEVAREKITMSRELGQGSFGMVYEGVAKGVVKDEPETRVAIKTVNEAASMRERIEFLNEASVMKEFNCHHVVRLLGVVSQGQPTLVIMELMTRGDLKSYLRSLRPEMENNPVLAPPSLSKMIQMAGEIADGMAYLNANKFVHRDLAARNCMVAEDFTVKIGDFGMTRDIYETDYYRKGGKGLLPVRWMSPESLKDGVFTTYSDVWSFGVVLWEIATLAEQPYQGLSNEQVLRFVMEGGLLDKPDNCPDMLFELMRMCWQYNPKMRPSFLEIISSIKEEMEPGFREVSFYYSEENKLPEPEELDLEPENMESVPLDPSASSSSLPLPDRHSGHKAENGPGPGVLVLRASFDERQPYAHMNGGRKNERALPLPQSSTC

Regarding `COc1cc2ncn(-c3cc(OCCc4ccccc4)c(C(N)=O)s3)c2cc1OC`, the inhibition in experiment [1] came out at 2.86%; in experiment [2] it was 2.34%; in experiment [3] it was 11.2%; in experiment [4], 1.99%; in experiment [5], 2.07%; in experiment [6], 2.51%. Further, the inhibition in experiment [7] was determined as 0.56%; in experiment [8] it was 2.17%; in experiment [9] it was 2.64%; in experiment [10], 1.33%.
In the case of `O=C(Nc1n[nH]c2nc(-c3ccco3)ccc12)C1CC1`, the inhibition in experiment [1] was 1.67%; in experiment [2], 3.22%; in experiment [3] it was 7.96%; in experiment [4] it was 1.21%; in experiment [5], 2.33%; in [6] it was -3.11%. Further, the inhibition in experiment [7] worked out at 0.45%; in experiment [8], 1.25%; in experiment [9] it was 0.79%; in [10] it was 1.08%.
Take `Fc1ccc(-c2ncn(C3CCNCC3)c2-c2ccnc(Oc3ccc4c(c3)OCO4)n2)cc1`: the inhibition is 3.17% in [1]; 6.2% in [2]; 10.9% in [3]; 0.4% in [4]; 2.16% in experiment [5]; 2.85% in [6]. Further, the inhibition worked out at 3.42% in experiment [7], 3.09% in experiment [8], 3.51% in experiment [9] and 1.6% in experiment [10].
For `COc1cc(N2CCN(C(C)C)CC2)ccc1Nc1nc(Nc2ccc(F)cc2C(=O)NC[C@@H](O)CO)c2cc[nH]c2n1`, the inhibition in experiment [1] was -0.08%; in experiment [2] it was 3.99%; in experiment [3], 5%; in [4], 80.6%; in [5] it was 92.6%; in experiment [6] it was 110%. The inhibition in [7] was 116%; in experiment [8], 26.6%; in experiment [9], 78%; in [10] it was -1.99%.
Take `COc1cc2ncn(-c3cc(OCc4ccccc4C(F)(F)F)c(C(C)=O)s3)c2cc1OC`: the inhibition in experiment [1] was 8.03%; in experiment [2], 5.79%; in experiment [3] it was 9.81%; in experiment [4] it was -2.34%; in [5], 1.09%; in experiment [6], -1.39%. Moreover, the inhibition in experiment [7] was -0.63%; in experiment [8], 5%; in [9] it was 3.18%; in experiment [10], 0.57%.
For `CN(C)c1ccc2c(c1)/C(=C/Nc1ccc(S(N)(=O)=O)cc1)C(=O)N2`, the inhibition was 13.1% in [1]; 4.88% in [2]; 20.5% in experiment [3]; 9.21% in experiment [4]; 11.9% in [5]; 3.88% in experiment [6]. Also, the inhibition in experiment [7] was 6.31%; in experiment [8] it was 0.97%; in experiment [9], 3.14%; in experiment [10], 1.03%.
Take `NC(=O)c1cc(-c2ccncc2)cc(-c2ccccc2)c1N`: the inhibition in [1] came to 37.6%; in experiment [2] it was 12.1%; in [3], 43.7%; in experiment [4], 5.73%; in experiment [5], 5.9%; in experiment [6], 6.28%. Moreover, the inhibition in experiment [7] was 6.25%; in [8], 2.11%; in [9], 1.56%; in [10], 1.61%.
Turning to `O=C1NC(=O)C(c2cccc(Cl)c2)=C1Nc1ccc(Cl)c(C(=O)O)c1`, the inhibition was found to be 6.23% in [1]; 3.57% in experiment [2]; 3.65% in experiment [3]; 2.14% in [4]; 3.35% in experiment [5]; 4.57% in [6]. The inhibition in [7] is 7.53%; in experiment [8], 1.75%; in experiment [9], 1.42%; in experiment [10], 1.1%.
In the case of `NCc1ccc(-n2c(-c3nonc3N)nc3cnccc32)cc1`, the inhibition was 0.2% in experiment [1]; 6.26% in experiment [2]; 10.4% in experiment [3]; 5.71% in experiment [4]; 8.21% in experiment [5]; 8.46% in [6]. For the same molecule, the inhibition was determined as 8.17% in experiment [7], 3.81% in experiment [8], 2.5% in [9] and 1.67% in [10].
`COc1ccc(C2=C(N3CCc4ccccc43)C(=O)NC2=O)cc1`: the inhibition is 4.68% in [1]; 8.17% in [2]; 9.54% in experiment [3]; 4.43% in experiment [4]; 6.19% in experiment [5]; 4.83% in experiment [6]. For the same molecule, the inhibition in experiment [7] was 8.59%; in [8], 2.42%; in experiment [9] it was 1.91%; in experiment [10] it was 1.76%.
In the case of `COc1cc(C)c(N(C)C(=O)CN(C)C)cc1Nc1nc(Nc2cccc(F)c2C(N)=O)c2cc[nH]c2n1`, the inhibition in experiment [1] was -2.41%; in experiment [2], 2.52%; in experiment [3], 4.78%; in experiment [4], 31.2%; in experiment [5], 81.6%; in experiment [6], 52.5%. The inhibition in experiment [7] is 107%; in [8] it was 5.09%; in experiment [9] it was 17.1%; in experiment [10], -2.44%.
For the molecule `NC(=O)Cc1ccccc1Oc1nccc(-c2c(-c3ccc(F)cc3)ncn2C2CCNCC2)n1`, the inhibition in [1] stood at 2.13%; in [2] it was 2.65%; in [3] it was 5.75%; in [4] it was 3.37%; in [5] it was 3.6%; in experiment [6] it was 5.96%. In addition, the inhibition amounted to 6.34% in experiment [7], 0.84% in experiment [8], 1.69% in experiment [9] and 1.33% in experiment [10].
Turning to `Cc1ccc(C(=O)NC2CCC2)cc1-c1ccc(C(=O)NCC2CC2)cc1`, the inhibition worked out at 2.7% in experiment [1]; 4.64% in experiment [2]; 6.65% in experiment [3]; 2.06% in experiment [4]; 3.83% in [5]; 4.44% in experiment [6]. The inhibition came out at 5.62% in experiment [7], 0.92% in [8], 1.77% in experiment [9] and 2.02% in experiment [10].
In the case of `CCS(=O)(=O)c1ccc(OC)c(Nc2ncc(-c3ccccc3Cl)o2)c1`, the inhibition was 19.1% in experiment [1]; 4.06% in [2]; 11.8% in experiment [3]; 1.62% in experiment [4]; 5.87% in [5]; -0.92% in experiment [6]. In addition, the inhibition in experiment [7] turned out to be 3.26%; in [8], 1.25%; in experiment [9], 3.78%; in [10], 0.29%.
Take `NC(=O)c1cc(-c2ccc(F)cc2)cc(-c2ccncc2)c1N`: the inhibition in experiment [1] is 5.17%; in experiment [2] it was 6.59%; in [3], 7.14%; in experiment [4], 2.14%; in experiment [5], -0.61%; in experiment [6], 5.25%. For the same molecule, the inhibition in experiment [7] came to 5.27%; in experiment [8], 1.58%; in experiment [9] it was 1.32%; in [10], 0.92%.
In the case of `Fc1ccc(-c2nc3n(c2-c2ccncc2)CCS3)cc1`, the inhibition in experiment [1] was -3.64%; in [2] it was 4.65%; in experiment [3], 7.02%; in experiment [4], -2.12%; in experiment [5], -4.05%; in experiment [6], 7.27%. Moreover, the inhibition in experiment [7] was 5.39%; in experiment [8], 2.11%; in [9], 1.09%; in experiment [10], -1.96%.
`NS(=O)(=O)c1ccc(Nc2cc(-c3ccc(O)c(F)c3)n[nH]2)cc1`: the inhibition in [1] was 9.16%; in [2], 0.38%; in experiment [3], 11.1%; in experiment [4] it was -1.39%; in [5] it was -0.67%; in [6] it was -3.62%. Also, the inhibition is 2.77% in [7], -4.66% in experiment [8], -2.36% in experiment [9] and 0.74% in experiment [10].
In the case of `COc1ccc(-c2ccc3c(NC(=O)C4CC4)n[nH]c3n2)cc1`, the inhibition was 4% in [1]; -0.93% in [2]; 5.16% in experiment [3]; 1.17% in experiment [4]; 0.43% in experiment [5]; 1.07% in [6]. Moreover, the inhibition in [7] came out at 3.1%; in [8], 0.55%; in experiment [9], 0.43%; in experiment [10], 0.61%.
For the molecule `NS(=O)(=O)c1ccc(N/N=C2\C(=O)Nc3ccc(-c4cnco4)cc32)cc1`, the inhibition was 7.81% in experiment [1]; 5.08% in experiment [2]; 23.3% in [3]; -2.26% in experiment [5]; 1.72% in [6]; 7.36% in experiment [7]. In addition, the results for the inhibition in experiment [8], in experiment [9] and in [10] were -1.08%, 0.6% and -3.91%, respectively.
Regarding `NC(=O)c1ccc(Oc2nccc(-c3c(-c4ccc(F)cc4)ncn3C3CCNCC3)n2)cc1`, the inhibition in experiment [1] is 3.44%; in experiment [2], 6.86%; in experiment [3] it was 8.21%; in experiment [4], 5.51%; in [5], 7.32%; in experiment [6], 7.88%. Moreover, the inhibition was 6.48% in [7], 3.06% in [8], 4.99% in experiment [9] and 3.1% in experiment [10].
